Data reported in PubChem BioAssay (Tox21).
Results filed as inconclusive are left out. Activity calls are given as the source filed them. Unless noted, the call rests on the fitted dose curve; in most records, active means well fitted curve in the direction sought with a large enough effect in the repeat runs; inconclusive means weak or mixed curves; inactive means flat fitted curve, though single readings scatter.

What was measured:
[1] = qHTS assay to test for compound auto fluorescence at 535 nm (green) in HEK293 cells (AID 720680)
[2] = qHTS assay to test for compound auto fluorescence at 460 nm (blue) in HEK293 cell free culture (AID 720681)
Procedure, shortened: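 Blue fluorescence (Ex 405/Em 460 nm, triamterene-equivalent) was read immediately after pin transfer of compound or DMSO into medium (DMEM, 10% FBS) without cells.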

[3] = qHTS assay to test for compound auto fluorescence at 535 nm (green) in HEK293 cell free culture (AID 720682)
Procedure, shortened: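 Fluorescein serves as the green reference fluorophore; each compound's intrinsic emission at 535 nm (excitation 485 nm) is reported as an equivalent amount of that dye, measured in serum-containing DMEM without cells.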

[4] = qHTS assay to test for compound auto fluorescence at 590 nm (red) in HEK293 cell free culture (AID 720683)
Procedure, shortened: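 Red-channel autofluorescence of compounds in culture medium (DMEM, 10% FBS), no cells, measured at 540/590 nm. Rose Bengal sodium is the reference fluorophore for equivalence.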

[5] = qHTS assay to test for compound auto fluorescence at 590 nm (red) in HepG2 cell free culture (AID 720684)
Procedure, shortened: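 Plate contents were MEM with 10% FBS plus test compound or DMSO, no cells. Fluorescence was recorded with 540 nm excitation and 590 nm emission.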

[6] = qHTS assay to test for compound auto fluorescence at 460 nm (blue) in HepG2 cell free culture (AID 720685)
Procedure, shortened: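 Compound (23 nL) or DMSO pinned into cell-free MEM with 10% FBS; blue fluorescence read at 405/460 nm excitation/emission, expressed as auto-fluorescence equivalency to triamterene.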

[7] = qHTS assay to test for compound auto fluorescence at 535 nm (green) in HepG2 cell free culture (AID 720686)
[8] = qHTS assay to test for compound auto fluorescence at 460 nm (blue) in HepG2 cells (AID 720687)
Procedure, shortened: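 Blue-channel autofluorescence (Ex/Em 405/460 nm, triamterene-equivalent) was measured after 1 hr compound exposure at 37 C, 5% CO2. Cells were HepG2, plated overnight at 37 C in MEM plus 10% FBS.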

[9] = target: Glucocorticoid receptor (Homo sapiens) (UniProt P04150); assay: qHTS assay to identify small molecule agonists of the glucocorticoid receptor (GR) signaling pathway (AID 720691; active means well fitted activation curve with a large enough effect in the signal ratio in the repeat runs, not every such curve was filed as active; the % refers to the signal ratio)
Procedure, shortened: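 qHTS in GR-bla HeLa cells: 4 h settling at 37 C/5% CO2, 18 h compound incubation at 37 C, 2 h LiveBLAzer B/G FRET substrate at room temperature, fluorescence intensity measured.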

[10] = target: Glucocorticoid receptor (Homo sapiens) (UniProt P04150); assay: qHTS assay to identify small molecule antagonists of the glucocorticoid receptor (GR) signaling pathway (AID 720692; active means well fitted inhibition curve with a large enough effect in the signal ratio in the repeat runs, not every such curve was filed as active; the % refers to the signal ratio)
Procedure, shortened: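 Inhibition of glucocorticoid signalling is measured in HeLa cells with a GRE-controlled beta-lactamase reporter; cells are co-treated with compound and 5 nM dexamethasone (final) for 18 h before FRET substrate readout.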
On the % scale 0 is the no-effect control and ±100 the full control effect.

Sequence of Glucocorticoid receptor (Homo sapiens) (P04150 whole entry, looked up): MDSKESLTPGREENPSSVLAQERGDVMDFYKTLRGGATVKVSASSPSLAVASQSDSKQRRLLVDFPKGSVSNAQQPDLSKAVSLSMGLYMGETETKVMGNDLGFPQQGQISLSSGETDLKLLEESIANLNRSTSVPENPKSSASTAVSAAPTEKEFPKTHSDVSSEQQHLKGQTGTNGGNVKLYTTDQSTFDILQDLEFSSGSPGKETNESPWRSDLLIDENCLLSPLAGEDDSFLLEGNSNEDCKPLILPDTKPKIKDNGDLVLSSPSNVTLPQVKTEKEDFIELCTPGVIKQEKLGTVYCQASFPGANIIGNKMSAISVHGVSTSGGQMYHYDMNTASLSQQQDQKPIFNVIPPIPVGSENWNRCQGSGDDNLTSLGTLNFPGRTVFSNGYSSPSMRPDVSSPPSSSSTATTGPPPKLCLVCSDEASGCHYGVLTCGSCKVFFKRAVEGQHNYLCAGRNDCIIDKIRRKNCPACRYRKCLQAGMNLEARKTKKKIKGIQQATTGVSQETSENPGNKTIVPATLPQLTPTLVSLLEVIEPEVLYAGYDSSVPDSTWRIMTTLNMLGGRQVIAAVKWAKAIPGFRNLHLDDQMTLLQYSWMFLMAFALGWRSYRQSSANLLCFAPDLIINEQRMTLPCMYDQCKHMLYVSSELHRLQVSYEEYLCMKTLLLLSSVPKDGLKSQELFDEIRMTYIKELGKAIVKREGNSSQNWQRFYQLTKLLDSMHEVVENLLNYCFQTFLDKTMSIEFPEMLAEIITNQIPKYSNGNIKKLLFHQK

C=CC(C)(O)CC/C=C(\C)CC (centres undefined)
inactive: outcome [1] | outcome [2] | outcome [3] | outcome [4] | outcome [5] | outcome [6] | outcome [7] | outcome [8] | Potency [9] | outcome [10]

OCCCCCCCl
inactive: outcome [1] | outcome [2] | outcome [3] | outcome [4] | outcome [6] | outcome [7] | outcome [8] | Potency [9] | outcome [10]

CCC(C)N (centres undefined)
inactive: outcome [1] | outcome [2] | outcome [3] | outcome [4] | outcome [6] | outcome [7] | outcome [8] | Potency [9]

CCCCCCCC[Si](OCC)(OCC)OCC
inactive: outcome [1] | outcome [2] | outcome [3] | outcome [4] | outcome [5] | outcome [7] | Potency [9] | outcome [10]

CNC(=O)C(c1ccccc1)c1ccccc1
inactive: outcome [1] | outcome [2] | outcome [3] | outcome [4] | outcome [6] | outcome [7] | outcome [8] | Potency [9] | outcome [10]

CC(C)(c1ccc(Oc2ccc3c(c2)C(=O)OC3=O)cc1)c1ccc(Oc2ccc3c(c2)C(=O)OC3=O)cc1
inactive: outcome [1] | outcome [2] | outcome [3] | outcome [4] | outcome [6] | outcome [7] | outcome [8] | Potency [9] | outcome [10]

CC(C)(C)NCCO
inactive: outcome [1] | outcome [2] | outcome [3] | outcome [4] | outcome [6] | outcome [7] | outcome [8] | Potency [9] | outcome [10]

CCN(Cc1cccc(S(=O)(=O)O)c1)c1ccccc1
inactive: outcome [1] | outcome [2] | outcome [3] | outcome [4] | outcome [6] | outcome [7] | outcome [8] | Potency [9] | outcome [10]

CC(=O)OCCCc1ccccc1
inactive: outcome [1] | outcome [2] | outcome [3] | outcome [4] | outcome [6] | outcome [7] | outcome [8]

CC(CC(=O)O)CC(C)(C)C (centres undefined)
inactive: outcome [1] | outcome [2] | outcome [3] | outcome [4] | outcome [6] | outcome [7] | outcome [8]

CN=C(NC#N)NCCSCc1csc(N=C(N)N)n1
inactive: outcome [1] | outcome [2] | outcome [3] | outcome [4] | outcome [6] | outcome [7] | outcome [8] | Potency [9] | outcome [10]

COc1ccc(N=Nc2cc(C)c(N=Nc3ccc(S(=O)(=O)O)cc3)cc2OC)cc1
inactive: outcome [1] | outcome [2] | outcome [3] | outcome [4] | outcome [6] | outcome [7] | outcome [8] | Potency [9] | outcome [10]

O=CN1CCOCC1
inactive: outcome [1] | outcome [2] | outcome [3] | outcome [4] | outcome [6] | outcome [7] | outcome [8]

CCCCCC(=O)OCC
inactive: outcome [1] | outcome [2] | outcome [3] | outcome [4] | outcome [5] | outcome [7] | Potency [9]

COC(OC)C(C)c1ccccc1 (centres undefined)
inactive: outcome [1] | outcome [2] | outcome [3] | outcome [4] | outcome [6] | outcome [7] | outcome [8] | Potency [9] | outcome [10]

CCCCCCCCCCCCCCCCI
inactive: fluorescence, % of fluorescein [1] 0.0243% [at 18.6 µM] | fluorescence, % of fluorescent control [2] -0.0222% [at 18.6 µM] | activity change [3] -0.0077% [at 18.6 µM] | fluorescence, % of fluorescent control [4] 0.0155% [at 18.6 µM] | fluorescence, % of fluorescent control [6] -0.142% [at 18.6 µM] | fluorescence, % of fluorescein control [7] 0.0097% [at 18.6 µM] | fluorescence, % of fluorescent control [8] 0.151% [at 18.6 µM]

O=C(O)c1c(Cl)ccc(Cl)c1Cl
inactive: outcome [1] | outcome [2] | outcome [3] | outcome [4] | outcome [6] | outcome [7] | outcome [8] | Potency [9] | outcome [10]

Nc1c(NC/C=C\COc2cc(CN3CCCCC3)ccn2)c(=O)c1=O
inactive: outcome [1] | outcome [2] | outcome [3] | outcome [4] | outcome [6] | outcome [7] | outcome [8] | Potency [9] | outcome [10]

O=C(O)CCNC(=O)c1ccccc1
inactive: outcome [1] | outcome [2] | outcome [3] | outcome [4] | outcome [5] | outcome [7] | Potency [9] | outcome [10]

CCCCC[Si](OCC)(OCC)OCC
inactive: outcome [1] | outcome [2] | outcome [3] | outcome [4] | outcome [5] | outcome [7] | Potency [9]

C=CCOC(=O)c1ccc(C(=O)OCC=C)c(C(=O)OCC=C)c1
inactive: outcome [1] | outcome [2] | outcome [3] | outcome [4] | outcome [6] | outcome [7] | Potency [9]

CCCCCCCCCOCC1CO1 (centres undefined)
inactive: outcome [1] | outcome [2] | outcome [3] | outcome [4] | outcome [6] | outcome [7] | outcome [8] | Potency [9] | outcome [10]

CCCCCCCCOC(C)=O
inactive: outcome [1] | outcome [2] | outcome [3] | outcome [4] | outcome [6] | outcome [7] | outcome [8]

CC(=O)/C=C/c1ccco1
inactive: outcome [1] | outcome [2] | outcome [3] | outcome [4] | outcome [6] | outcome [7]

CCNC(=O)/C=C/c1cccc(Br)c1
inactive: outcome [1] | outcome [2] | outcome [3] | outcome [4] | outcome [7] | Potency [9]

O=C(O)c1ccccc1C(=O)OCc1ccccc1
inactive: outcome [1] | outcome [2] | outcome [3] | outcome [4] | outcome [7] | outcome [8] | Potency [9] | outcome [10]
